Results filed as inconclusive are left out. Activity calls are given as the source filed them. Calls follow the shape of the dose curve; as a rule, active = well fitted inhibition curve with a large enough effect; inconclusive = small, poorly fitted or top-dose-only effect; inactive = flat fitted curve, though single readings scatter.
Legend:
Experiment in all cases: Cytotoxic Profiling of Annotated Libraries Using Quantitative High-Throughput Screening (AID 1296008); also: nearly all actives have a fitted effect of over 60% in size
Conditions in all cases: Five cell lines viability, CellTiter-Glo ATP luminescence, 48-72 h; max response: hits give low values
CRL-7250 = normal cell line; test system: CRL-7250
How it was run: (§1)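 Cells exposed to compounds for 48 or 72 hr at 37 degrees Celsius. Viability read as ATP-coupled luminescence with CellTiter-Glo after 10 min at room temperature.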

HEK293 = test system: HEK293
How it was run: as §1

HaCat = test system: HaCat
How it was run: as §1

Measured: max response
% is scaled to controls: 0 for no effect and ±100 for the full control effect.

Oc1ccc2c3c1O[C@H]1[C@H](N(CCCl)CCCl)CC[C@@]4(O)[C@@H](C2)N(CC2CC2)CC[C@]314
inactive: CRL-7250 -3.35% | HEK293 0.595% | HaCat -4.26%

C[C@]12CC[C@H]3[C@@H]([C@H](O)CC4=CC(=O)CC[C@@]43C)[C@@H]1CC[C@@H]2O
inactive: CRL-7250 | HEK293 -7.8% | HaCat -25.7%

CC(C)(C)c1cc(C(C)(C)C)c2c(c1)C(O)(C(F)(F)F)C(=O)O2 (centres undefined)
inactive: CRL-7250 | HEK293 1.2% | HaCat

CC(=O)OC12C(O)C(C)C3(O)C4C=C(C)C(=O)C4CC(CO)=CC3C1C2(C)C (centres undefined)
inactive: CRL-7250 1.13% | HEK293 -4.3% | HaCat -13.8%

CN1[C@@H]2CC[C@H]1CC(OC(=O)C1C=Nc3ccccc31)C2 (some centres undefined)
inactive: CRL-7250 0.829% | HEK293 -5.26% | HaCat 2.07%

C/C=C(\C)C(=O)O[C@H]1[C@H](OC(C)=O)[C@]2(CO)[C@H](O)[C@H](O)[C@]3(C)C(=CCC4[C@@]5(C)CC[C@H](O[C@@H]6O[C@H](C(=O)O)[C@@H](O)[C@H](O[C@@H]7OC[C@H](O)[C@H](O[C@@H]8OC[C@H](O)[C@H](O)[C@H]8O)[C@H]7O)[C@H]6O[C@@H]6O[C@H](CO)[C@@H](O)[C@H](O)[C@H]6O)C(C)(C)C5CC[C@]43C)[C@@H]2CC1(C)C (some centres undefined)
inactive: CRL-7250 4.83% | HEK293 | HaCat 3.31%

O=C1C[C@@H]2OCC=C3CN4CC[C@]56c7ccccc7N1[C@H]5[C@H]2[C@H]3C[C@H]46
inactive: CRL-7250 | HEK293 -6.49% | HaCat

C[C@@H]1C(=O)O[C@H]2[C@H](O)[C@@]34[C@@H]5OC(=O)[C@@]3(O[C@@H]3OC(=O)[C@@H](O)[C@@]34[C@H](C(C)(C)C)[C@H]5O)[C@@]12O
inactive: CRL-7250 -6.45% | HEK293 -8.33% | HaCat

CC(=O)OC1CC(O)C(C)(C)C2CC(OC(C)=O)C3(C)C(CCC4(C)C(c5ccoc5)C(=O)C5OC543)C12C (centres undefined)
inactive: CRL-7250 -0.447% | HEK293 -14.4% | HaCat -11.6%

O=C(N1CCOCC1)N1CCN(c2ccc(Cl)cc2)CC1
inactive: CRL-7250 | HEK293 -0.253% | HaCat

COC1=CC(=O)O[C@@H](/C=C/c2ccccc2)C1
inactive: CRL-7250 -9.99% | HEK293 -8.8% | HaCat

COC(=O)C1(C)CCC(O)C2(C)c3c(O)cc(C(C)C)cc3C(O)C(OC(C)=O)C12 (centres undefined)
inactive: CRL-7250 | HEK293 | HaCat -12.7%

C1=C2CCCN[C@H]2[C@@H]2C[C@H]1[C@H]1CCCCN1C2
inactive: CRL-7250 | HEK293 -4.85% | HaCat -5.08%

CCc1c(C(=O)C(N)=O)c2c(OCC(=O)OC)cccc2n1Cc1ccccc1
inactive: CRL-7250 | HEK293 | HaCat -4%

C[C@@]1(C(=O)O)CC[C@]2(C)CC[C@]3(C)C4=CC(=O)c5cc(O)c(O)cc5[C@]4(C)CC[C@@]3(C)[C@@H]2C1
inactive: CRL-7250 | HEK293 -9.77% | HaCat

CCC1NC(=O)C2C(Cl)C(Cl)CN2C(=O)C(C(C)O)NC(=O)CC(c2ccccc2)NC(=O)C(CO)NC1=O (centres undefined)
inactive: CRL-7250 3.8% | HEK293 -1.23% | HaCat 4.16%

Cc1c(Cl)cccc1S(=O)(=O)Nc1nc(CC(=O)N2CCN(C)CC2)cs1
inactive: CRL-7250 0.391% | HEK293 -10.3% | HaCat

COCC1OC(=O)c2coc3c2C1(C)C1=C(C3=O)C2CCC(=O)C2(C)CC1O (centres undefined)
inactive: CRL-7250 | HEK293 | HaCat

CC(C)=C1CC[C@]23CO[C@H](C2)[C@@](O)(C(=O)O)CCC13 (some centres undefined)
inactive: CRL-7250 4.82% | HEK293 | HaCat -7.37%

COc1c(C(C)C)cc2c(c1O)[C@@]1(C(=O)O)CCCC(C)(C)C1CC2 (some centres undefined)
inactive: CRL-7250 | HEK293 | HaCat 0.977%

CCC(C)(OC(C)=O)C(=O)O[C@H]1[C@H](OC(C)=O)C[C@@H]2[C@@](C)([C@@H]3C[C@H]4C=CO[C@H]4O3)[C@H](C)C[C@H](OC(C)=O)[C@@]2(COC(C)=O)[C@@]12CO2 (some centres undefined)
inactive: CRL-7250 | HEK293 | HaCat

COC(=O)N1CCN(C(=O)Cc2ccc(Cl)c(Cl)c2)[C@@H](CN2CCCC2)C1
inactive: CRL-7250 -2.38% | HEK293 -9.31% | HaCat -8.83%

Cc1cn(C[C@H](N)C(=O)O)c(=O)n(Cc2cc(-c3ccccc3)sc2C(=O)O)c1=O
inactive: CRL-7250 -1.8% | HEK293 -3.99% | HaCat -2.49%
